Test results reported in PubChem BioAssay (NCI).
About 83,000 compounds went through this panel and 20% of them were active in at least one assay; those are over-represented in the sample as a whole.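 The test compound was applied at a single concentration to cells in 96-well plates for 48 hours, and percent growth was recorded.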 A number with no mark means an inactive call. Activity calls are given as the source filed them. Rule for the calls: active = growth percent below 10; inactive = the rest.

System: ACHN renal
Test: NCI-60 one-dose screen, 48 h (100 = growth as untreated, 0 = no growth, -100 = all killed)
Conditions: 10 µM unless noted

Question: How did the growth turn out when `Cc1cc(C)nc(NC(N)=NCCc2ccccc2)n1` was run?
Answer: 46.9%

Question: How did the growth turn out when `Cn1cc(-c2csc(-c3cn(CCN)c4ccc(F)cc34)n2)c2cccnc21` was run?
Answer: 60.9%

Question: How did the growth turn out when `CN(C)CCCCC(C(=O)CBr)(c1ccccc1)c1ccccc1` was run?
Answer: -65.4% (active)

Question: Which growth does the source give for `CC/C=C\C[C@H]1CC=C2C(=O)C=C[C@@H]2CC=CCCCC(=O)O[C@@H](CCCCC)CC=C2C(=O)C=C[C@@H]2CC=CCCCC(=O)O[C@@H](CCCCC)CC=C2C(=O)C=C[C@@H]2CC=CCCCC(=O)O[C@@H](CCCCC)CC=C2C(=O)C=C[C@@H]2CC=CCCCC(=O)O1` here?
Answer: 19.6% [7.9 µM]

Question: With `Clc1ccc2c(NCCNc3nc(-c4ccccc4)cc(-c4ccccc4)n3)ccnc2c1` as the compound, how does the growth read?
Answer: -97.2% (active)

Question: With `Cc1cc(N(CCCNc2ccnc3cc(Cl)ccc23)Cc2ccco2)nc(N2CCN(C)CC2)n1` as the compound, how does the growth read?
Answer: 18.6%

Question: How did the growth turn out when `O=C1CNCCN1` was run?
Answer: 106%

Question: How did the growth turn out when `O=C1Nc2ccccc2/C1=C/c1cn(CCCn2c3ccccc3c(=O)c3ccccc32)c2ccccc12` was run?
Answer: 89%

Question: `Cn1cc(-c2csc(-c3c[nH]c4ccc(F)cc34)n2)c2cccnc21` was tested. Which growth did it give?
Answer: 48.8%

Question: For `Cc1cc(Cl)nc(N(CCCNc2ccnc3cc(Cl)ccc23)Cc2ccco2)n1`, which growth is on record?
Answer: 28.4%

Question: `CC1(c2ccccc2)OC1C(=O)O` (centres undefined) was tested. Which growth did it give?
Answer: 102%

Question: For `COc1cc(/C=C2\C(=O)N(CC(O)COc3cc(O)c4c(=O)cc(-c5ccccc5)oc4c3)c3ccccc32)cc(OC)c1O` (centres undefined), which growth is on record?
Answer: 80.4%

Question: How did the growth turn out when `Oc1cccc2oc(=S)[nH]c12` was run?
Answer: 99.7%

Question: Which growth does the source give for `COc1ccc2c(c1)c(-c1nc(-c3c[nH]c4ncccc34)cs1)cn2CCN` here?
Answer: 41.3%

Question: Which growth does the source give for `Cc1ccc(NC2CC(=O)N(c3c(C)cc(C)cc3C)C2=O)c(C)c1` (centres undefined) here?
Answer: 101%

Question: With `CC1c2ccccc2N(S(=O)(=O)c2ccccc2)C1C` (centres undefined) as the compound, how does the growth read?
Answer: 93.6%

Question: Which growth does the source give for `Nc1ccc(Cl)cn1` here?
Answer: 109%

Question: Which growth does the source give for `Nc1c2c(nc3ccc(Br)cc13)CC(c1ccccc1)CC2=O` (centres undefined) here?
Answer: 57.7%

Question: How did the growth turn out when `COc1ccc2[nH]c(-c3ccc(Cl)cc3)cc(=O)c2c1` was run?
Answer: 103%

Question: With `Cc1cc(N(CCCNc2ccnc3cc(Cl)ccc23)Cc2ccco2)nc(Cl)n1` as the compound, how does the growth read?
Answer: 64.8%

System: CAKI-1 renal
Test: as above
Conditions: 10 µM unless noted

Question: How did the growth turn out when `COc1cc2c3c(c4c5ccccc5[nH]c4c2c(OC)c1OC)C(=O)N(O)C3=O` was run?
Answer: 36%

Question: How did the growth turn out when `Cc1cc2nc3c4cc(O)ccc4n(CCN(C)C)c3nc2cc1C` was run?
Answer: -39% (active)

Question: Which growth does the source give for `Cc1csc(Nc2nc(-c3ccc(Cl)cc3)nc(C(Cl)(Cl)Cl)n2)n1` here?
Answer: 78.1%

Question: For `COc1cc(-c2c(C#N)c(-c3cccs3)nc3c2c(-c2ccccc2)nn3-c2ccccc2)ccc1O`, which growth is on record?
Answer: 66.6%

Question: With `CN1CCN(c2ccc3nc(-c4[nH]ncc4Nc4ncnc5c4OCCCN5)[nH]c3c2)CC1` as the compound, how does the growth read?
Answer: -86.2% (active)

Question: `COC(=O)[C@]12CC[C@@H](C)[C@H](C)[C@@H]1C1=CC[C@@H]3[C@@]4(C)C[C@@H](O)[C@H](O)[C@@](C)(CO)C4=CC[C@@]3(C)[C@]1(C)CC2` was tested. Which growth did it give?
Answer: -10.2% (active)

Question: How did the growth turn out when `O=C(NO)c1ccc(Cn2c(=O)n(-c3ccccc3)c(=O)c3ccccc32)cc1` was run?
Answer: 56.9%

Question: With `COC(=O)[C@]12CC[C@@H](C)[C@H](C)[C@@H]1C1=CC(=O)[C@@H]3[C@@]4(C)C[C@@H](O)[C@H](O)[C@@]5(C)COC(=C45)C[C@@]3(C)[C@]1(C)CC2` as the compound, how does the growth read?
Answer: 71.1%

Question: For `Cc1ccc(N(CC(=O)Nc2ccc(S(=O)(=O)N3CCC(N4CCCC4)CC3)cc2)S(=O)(=O)c2ccc(Cl)cc2)cc1`, which growth is on record?
Answer: 18.2%

Question: For `Oc1ccc(Nc2ccccc2)cc1`, which growth is on record?
Answer: 65.4%

Question: How did the growth turn out when `CCCCCCCCNc1cccc2c1C(=O)c1ccccc1C2=O` was run?
Answer: 98.3%

Question: With `C=C1C(=O)O[C@H]2[C@H]1CC/C(Cn1cc(-c3ccc(OC)cc3)nn1)=C\CC[C@@]1(C)O[C@@H]21` as the compound, how does the growth read?
Answer: -4.52% (active)

Question: For `O=c1[nH]c2c3ccncc3cc(-c3cccc(Cl)c3)c2c2cnccc12`, which growth is on record?
Answer: 63.3%

Question: `COc1ccc(/C=C/C(=O)NCC(C)O)cc1` (centres undefined) was tested. Which growth did it give?
Answer: 95.8%

Question: `COc1cc(/C=C/c2cc(/C=C/c3ccc(O)c(OC)c3)n(-c3ccc(Cl)cc3)c(=O)n2)ccc1O` was tested. Which growth did it give?
Answer: 92.9%

Question: Which growth does the source give for `C=C(C)[C@@H]1CC[C@]2(C(=O)N3CCCNCC3)CC[C@]3(C)[C@H](CC[C@@H]4[C@@]5(C)CCC(=O)C(C)(C)[C@@H]5CC[C@]43C)[C@@H]12` here?
Answer: 67.8%

Question: Which growth does the source give for `CCc1nnc(NC(=O)c2ccoc2COc2ccccc2)s1` here?
Answer: 41.9%

Question: Which growth does the source give for `CC(C)(C)n1cc(-c2ccnc(NCCCNS(=O)(=O)c3ccc(Cl)cc3)c2)c(-c2cccc(F)c2)n1` here?
Answer: 77.9%

Question: How did the growth turn out when `COc1cc(/C=N/NC(=S)NNC(=S)NC2CCCCC2)cc(OC)c1OC` was run?
Answer: 77.7%
